The values that follow come from PubChem BioAssay (Tox21).

A short description of assay [1]: qHTS assay to identify small molecule antagonists of the thyroid receptor (TR) signaling pathway - cell viability counter screen (AID 743064). Further: nearly all actives have a fitted effect of over 50% in size. Further: potency means the concentration at half of the fitted maximal effect. In a few lines:
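Rat GH3 pituitary tumor cells stably expressing two TR response elements driving luciferase were plated, rested 4 h, then dosed with library compounds and T3 (1 nM final). After 23.5 h at 37 °C, CellTiter-Fluor was added for 30 min and fluorescence recorded.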
For orientation: qHTS replaces the single test concentration by a dilution series.

Assay [2] can be described thus: qHTS assay to identify small molecule antagonists of the thyroid receptor (TR) signaling pathway (AID 743065). Further: nearly all actives have a fitted effect of over 55% in size. Further: potency means the concentration at half of the fitted maximal effect. A digest of the protocol: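 GH3.TRE-Luc rat pituitary cells carrying two TR response elements driving luciferase were plated for 4 h, given compound plus 1 nM T3 (final), and incubated 23.5 h at 37 C. ONE-Glo luminescence measured reporter inhibition; CellTiter-Fluor fluorescence tracked cytotoxicity.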

The test system of assay [3] is thyroid hormone receptor (rat, GH3 cells). Kind of assay: qHTS assay to identify small molecule agonists of the thyroid receptor (TR) signaling pathway (AID 743066; calls by dose curve).
Assay [4] in a line: qHTS assay to identify small molecule antagonists of the estrogen receptor alpha (ER-alpha) signaling pathway - cell viability counter screen (AID 743074; calls by dose curve;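 further: HEK293 cells carrying ER-alpha-UAS-bla reporter stimulated with 17beta-estradiol; nearly all actives have a fitted effect of over 45% in size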).
Assay [5] in a line: qHTS assay to identify small molecule antagonists of the estrogen receptor alpha (ER-alpha) signaling pathway using the BG1 cell line - cell viability counter screen (AID 743081).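 Further: compound given together with 17beta-estradiol as the ER stimulus; nearly all actives have a fitted effect of over 45% in size.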 Further: potency means the concentration at half of the fitted maximal effect.
Assay [6] deals with Aromatase (Homo sapiens) (UniProt P11511). Put plainly: qHTS assay to identify aromatase inhibitors (AID 743083). Further: nearly all actives have a fitted effect of over 55% in size. Further: potency means the concentration at half of the fitted maximal effect.
Chain of Aromatase (Homo sapiens) (P11511 whole entry, looked up): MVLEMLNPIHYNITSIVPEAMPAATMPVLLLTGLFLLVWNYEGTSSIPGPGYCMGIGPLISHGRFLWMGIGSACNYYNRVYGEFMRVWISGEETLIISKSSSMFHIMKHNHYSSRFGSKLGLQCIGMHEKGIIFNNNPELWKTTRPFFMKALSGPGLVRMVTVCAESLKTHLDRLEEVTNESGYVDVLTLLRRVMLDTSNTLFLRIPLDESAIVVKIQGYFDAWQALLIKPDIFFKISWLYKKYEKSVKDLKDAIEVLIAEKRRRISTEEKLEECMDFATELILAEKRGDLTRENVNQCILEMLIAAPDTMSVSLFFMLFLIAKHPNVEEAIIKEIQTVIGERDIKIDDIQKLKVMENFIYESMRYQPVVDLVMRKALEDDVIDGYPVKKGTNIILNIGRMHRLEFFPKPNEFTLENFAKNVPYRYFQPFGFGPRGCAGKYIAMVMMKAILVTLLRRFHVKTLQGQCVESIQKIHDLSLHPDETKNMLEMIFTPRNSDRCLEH
The nature of assay [7]: qHTS assay to identify aromatase inhibitors - cell viability counter screen (AID 743084).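 Further: cells stimulated with testosterone during compound exposure; nearly all actives have a fitted effect of over 55% in size.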 Further: potency means the concentration at half of the fitted maximal effect.
Assay [8] concerns the target Aryl hydrocarbon receptor (Homo sapiens) (UniProt P35869). Kind of assay: qHTS assay to identify small molecule that activate the aryl hydrocarbon receptor (AhR) signaling pathway (AID 743085). Further: nearly all actives have a fitted effect of over 15% in size. Further: potency means the concentration at half of the fitted maximal effect.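 On activation: HG2L7.5c1 human HepG2 liver cells with stably integrated DRE-driven firefly reporter; series mostly up to about 70 µM.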 In a few lines: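 Compounds were tested in HepG2 hepatocellular carcinoma cells harbouring a stably integrated luciferase gene under control of 20 DREs. Increased reporter signal after 24 h treatment at 37C was taken as AhR activation.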

Assay [9] is described as follows: qHTS assay to identify small molecule that activate the aryl hydrocarbon receptor (AhR) signaling pathway - cell viability counter screen (AID 743086).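 Further: HepG2 liver cells carrying the AhR DRE luciferase reporter; series mostly up to about 70 µM; nearly all actives have a fitted effect of over 45% in size.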 A digest of the protocol:
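HepG2-AhR-luc (HG2L7.5c1) cells, 4000/well, were preincubated 5 h at 37C, exposed to compound in qHTS format for 24 hr at 37C, then given CellTiter-Fluor for 30 min; viability was read as fluorescence in the reporter wells.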

Assay [10] deals with Peroxisome proliferator-activated receptor gamma (Homo sapiens) (UniProt P37231). Kind of assay: qHTS assay to identify small molecule agonists of the peroxisome proliferator-activated receptor gamma (PPARg) signaling pathway (AID 743094; active means well fitted activation curve with a large enough effect in the signal ratio in the repeat runs, not every such curve was filed as active; the % refers to the signal ratio). In a few lines: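 Agonism was assessed in a beta-lactamase reporter system, HEK293H cells with a stably integrated UAS-bla construct under PPARg control; the 17 h treatment at 37C preceded a 1 h room-temperature FRET substrate read.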
Chain of Peroxisome proliferator-activated receptor gamma (Homo sapiens) (P37231 whole entry, looked up): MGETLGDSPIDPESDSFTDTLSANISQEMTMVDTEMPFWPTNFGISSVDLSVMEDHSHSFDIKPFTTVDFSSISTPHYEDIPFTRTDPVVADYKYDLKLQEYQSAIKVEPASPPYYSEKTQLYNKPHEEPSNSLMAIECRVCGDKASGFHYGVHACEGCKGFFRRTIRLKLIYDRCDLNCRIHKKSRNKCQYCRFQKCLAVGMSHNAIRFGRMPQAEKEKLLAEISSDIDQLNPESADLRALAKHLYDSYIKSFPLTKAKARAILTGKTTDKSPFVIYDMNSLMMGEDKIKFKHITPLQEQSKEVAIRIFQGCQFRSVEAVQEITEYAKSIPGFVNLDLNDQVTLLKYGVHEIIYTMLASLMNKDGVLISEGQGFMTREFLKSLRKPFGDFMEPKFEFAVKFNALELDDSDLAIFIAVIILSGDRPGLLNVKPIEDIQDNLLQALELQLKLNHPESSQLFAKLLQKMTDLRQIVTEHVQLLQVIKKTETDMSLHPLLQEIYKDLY

Assay [11] can be described thus: qHTS assay to identify small molecule antagonists of the peroxisome proliferator-activated receptor gamma (PPARg) signaling pathway - cell viability counter screen (AID 743194). Further: nearly all actives have a fitted effect of over 55% in size. A digest of the protocol:
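PPARg-UAS-bla HEK293H cells were plated, rested 5 h at 37 C, then treated with compounds plus rosiglitazone (50 nM final) for 17 h at 37 C; viability was then read by CellTiter-Glo luminescence after 30 min at room temperature.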

Assay [12] in a line: qHTS assay for small molecule agonists of the antioxidant response element (ARE) signaling pathway (AID 743202; active means well fitted activation curve with a large enough effect in the signal ratio in the repeat runs, not every such curve was filed as active; the % refers to the signal ratio; further: potency means the concentration at half of the fitted maximal effect). A digest of the protocol:
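Following a 16 h, 37 C exposure of reporter HepG2 cells (ARE-driven beta-lactamase, 2,000 cells/well) to compounds, FRET substrate was applied for 2 h at room temperature and fluorescence intensity recorded.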

Assay [13] in a line: qHTS assay for small molecule agonists of the antioxidant response element (ARE) signaling pathway - cell viability counter screen (AID 743203; calls by dose curve; further: nearly all actives have a fitted effect of over 55% in size; further: potency means the concentration at half of the fitted maximal effect). A digest of the protocol: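 ATP content via CellTiter-Glo luminescence served as the viability measure. Cells: ARE-bla HepG2, 2,000 per well. Exposure: 16 hrs, 37C/5% CO2.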
Assay [14] can be described thus: qHTS assay for small molecule activators of the heat shock response signaling pathway - cell viability counter screen (AID 743209). Further: nearly all actives have a fitted effect of over 50% in size. In a few lines:
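Compounds dissolved in DMSO were added to overnight-plated HSE-bla HeLa cells and left 5 h at 37 C. Cell viability was quantified by luminescence using CellTiter-Glo.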

Assay [15] can be described thus: qHTS assay for small molecule activators of the heat shock response signaling pathway (AID 743210; active means well fitted activation curve with a large enough effect in the signal ratio in the repeat runs, with a control signal flat, not every such curve was filed as active; the % refers to the signal ratio; further: series mostly up to about 63 µM). In a few lines: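 Heat shock element–beta-lactamase HeLa reporter cells; qHTS with compounds for 5 h at 37 C; detection by FRET substrate fluorescence after 2.5 h at RT.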
Assay [16] addresses Peroxisome proliferator-activated receptor gamma (Homo sapiens) (UniProt P37231). Put plainly: qHTS assay to identify small molecule antagonists of the peroxisome proliferator-activated receptor gamma (PPARg) signaling pathway (AID 743191; calls by dose curve; further: series mostly up to about 63 µM; nearly all actives have a fitted effect of over 30% in size). In a few lines:
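GeneBLAzer PPARg UAS-bla HEK293H cells carrying a UAS-driven beta-lactamase reporter were plated at 3000 cells/well, preincubated 5 h at 37C, then given compound for 17 h at 37C; LiveBLAzer B/G FRET substrate was read after 1 h at room temperature.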

For assay [17], the target named is Estrogen receptor (Homo sapiens) (UniProt P03372). Kind of assay: qHTS assay to identify small molecule antagonists of the estrogen receptor alpha (ER-alpha) signaling pathway (AID 743069; active means well fitted curve in the direction sought with a large enough effect in the signal ratio in the repeat runs, not every such curve was filed as active; the % refers to the signal ratio). In a few lines: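 A 17beta-estradiol challenge was applied right after compound transfer to ER-alpha-UAS-bla HEK293 cells previously kept in charcoal-stripped serum. Plates stood 18 hr at 37C and 5% CO2; fluorescence was read following 2 hr FRET substrate loading at room temperature.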
Chain of Estrogen receptor (Homo sapiens) (P03372 whole entry, looked up): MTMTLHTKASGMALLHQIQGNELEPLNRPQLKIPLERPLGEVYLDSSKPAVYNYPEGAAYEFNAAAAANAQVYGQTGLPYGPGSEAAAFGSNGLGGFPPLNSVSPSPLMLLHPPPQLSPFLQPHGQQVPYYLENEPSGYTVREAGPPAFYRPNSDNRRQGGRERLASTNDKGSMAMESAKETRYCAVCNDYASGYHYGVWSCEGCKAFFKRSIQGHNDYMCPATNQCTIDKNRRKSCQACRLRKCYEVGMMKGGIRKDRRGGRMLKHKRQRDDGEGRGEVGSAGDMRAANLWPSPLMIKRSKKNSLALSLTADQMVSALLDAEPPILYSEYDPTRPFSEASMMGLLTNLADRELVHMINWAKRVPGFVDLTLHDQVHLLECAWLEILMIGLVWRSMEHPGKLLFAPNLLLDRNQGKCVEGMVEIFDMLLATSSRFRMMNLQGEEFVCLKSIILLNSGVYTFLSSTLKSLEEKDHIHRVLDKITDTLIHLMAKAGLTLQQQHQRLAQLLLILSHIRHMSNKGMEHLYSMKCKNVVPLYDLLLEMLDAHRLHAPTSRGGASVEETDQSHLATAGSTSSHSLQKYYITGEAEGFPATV

Assay [18] is described as follows: qHTS assay to identify small molecule antagonists of the estrogen receptor alpha (ER-alpha) signaling pathway using the BG1 cell line (AID 743080; calls by dose curve;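 further: BG1 cells stimulated with 17beta-estradiol alongside compound; series mostly up to about 70 µM; nearly all actives have a fitted effect of over 25% in size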). A digest of the protocol: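 Endogenous full-length ER-alpha in BG1-Luc-4E2 cells drives a stably integrated 4×ERE luciferase gene; compounds were tested against 17beta-estradiol over 21.5 h, with luminescence and multiplexed viability fluorescence recorded.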

For assay [19], the target named is Estrogen receptor (Homo sapiens) (UniProt P03372). Kind of assay: qHTS assay to identify small molecule agonists of the estrogen receptor alpha (ER-alpha) signaling pathway (AID 743075; calls by dose curve;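 further: HEK293 GripTite cells with ER-alpha and UAS-driven beta-lactamase reporter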).
Assay [20] shares this target. Kind of assay: qHTS assay to identify small molecule agonists of the estrogen receptor alpha (ER-alpha) signaling pathway using the BG1 cell line (AID 743079). Further: nearly all actives have a fitted effect of over 20% in size.

Values joined by “and” are separate entries in the source; they are usually repeats but may differ in a detail not shown here. Equal values may be shown once. Records with an inconclusive call do not appear. A structure can be active in one record and inactive in another. Active and inactive are the calls of the source. Unless noted, the call rests on the fitted dose curve; in most records, active means well fitted curve in the direction sought with a large enough effect in the repeat runs; inconclusive means weak or mixed curves; inactive means no such curve, though single readings can be large; an effect the other way counts as inactive or inconclusive.

Chain of Aryl hydrocarbon receptor (Homo sapiens) (P35869 whole entry, looked up): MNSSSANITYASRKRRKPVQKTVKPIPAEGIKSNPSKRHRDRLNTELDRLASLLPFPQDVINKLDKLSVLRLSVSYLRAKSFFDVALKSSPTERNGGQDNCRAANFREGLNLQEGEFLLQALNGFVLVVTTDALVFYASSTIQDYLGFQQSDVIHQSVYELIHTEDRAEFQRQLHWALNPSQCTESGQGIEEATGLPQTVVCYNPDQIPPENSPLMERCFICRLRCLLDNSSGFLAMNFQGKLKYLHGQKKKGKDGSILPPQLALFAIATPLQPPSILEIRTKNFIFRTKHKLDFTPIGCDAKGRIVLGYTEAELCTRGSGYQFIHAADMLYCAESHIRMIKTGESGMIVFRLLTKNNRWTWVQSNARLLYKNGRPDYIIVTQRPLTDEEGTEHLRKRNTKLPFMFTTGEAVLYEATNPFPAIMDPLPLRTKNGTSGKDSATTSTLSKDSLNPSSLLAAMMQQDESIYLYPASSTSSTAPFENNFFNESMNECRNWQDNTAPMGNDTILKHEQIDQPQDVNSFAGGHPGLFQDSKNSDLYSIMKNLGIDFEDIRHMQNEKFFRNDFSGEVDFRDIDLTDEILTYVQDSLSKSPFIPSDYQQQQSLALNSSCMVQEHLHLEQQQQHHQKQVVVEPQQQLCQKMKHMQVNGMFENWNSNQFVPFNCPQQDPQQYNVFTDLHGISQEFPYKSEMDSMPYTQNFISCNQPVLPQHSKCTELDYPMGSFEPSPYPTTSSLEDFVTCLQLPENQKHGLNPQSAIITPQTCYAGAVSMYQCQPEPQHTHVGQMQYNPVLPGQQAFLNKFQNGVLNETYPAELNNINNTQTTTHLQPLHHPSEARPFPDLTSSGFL

Consider `CCCCC(CC)COC(C)=O` (stereo not drawn), for which the Potency entry in assay [1], in assay [2], in assay [4], in [5], in [6] and in [7] was “inactive” in each case. The Potency entry in assay [8], in assay [9], in assay [11], in assay [12], in assay [13] and in assay [14] was “inactive” throughout. The molecule was called inactive in [3], in [10] and in assay [15].

As to `CC(C)(N=C=O)c1cccc(C(C)(C)N=C=O)c1`, the Potency result in assay [1], in [2], in [4], in [5], in [6] and in assay [7] was “inactive” each time. Moreover, the Potency result in assay [8], in assay [9], in [16], in assay [11], in [12] and in assay [13] was “inactive” each time. Also, the Potency result in assay [14] is “inactive”. The molecule was called inactive in [3], in assay [10] and in [15].

As for `NCCNCCNCCNCCN`, the Potency entry in [1], in assay [2], in assay [4], in assay [5], in assay [6] and in assay [7] was “inactive” throughout. In addition, the Potency result in assay [8], in assay [9], in assay [11], in [13] and in [14] was “inactive” each time. Also, the result in [3] and in assay [10] was inactive.

Consider `O=C(O)c1ccc([N+](=O)[O-])cc1`, for which the Potency result in [1], in assay [2], in assay [4], in assay [5], in assay [6] and in assay [7] was “inactive” each time. The Potency result in assay [8], in assay [11], in assay [12], in assay [13] and in [14] was “inactive” in each case. For the same molecule, the call in assay [3] and in assay [15] was inactive.

For `Cc1cc(O)c2c(c1)C(=O)c1cc(O)cc(O)c1C2=O`, the Potency result is “inactive and 30.6 µM (active)” in assay [1]; 23.8 µM (active) and 15.4 µM (active) in assay [2]; 29.9 µM (active) and 24.3 µM (active) in [5]; 23.8 µM (active) and 54.5 µM (active) in assay [6]; 11.9 µM (active) and 24.3 µM (active) in assay [7]; 5.97 µM (active) and 34.4 µM (active) in [8]. Further, the Potency was 4.23 µM (active) in assay [12] and 23.8 µM (active) in assay [13]. Further, the call in [3] and in [10] was inactive. In addition, the Potency result in [17], in assay [4], in [18], in assay [11] and in [14] was “inactive” in each case.

As to `CCc1ccccc1O`, the Potency result in assay [1], in [2], in assay [17], in [19], in [20] and in [18] was “inactive” throughout. The Potency entry in assay [5], in assay [6], in assay [7], in assay [8], in [9] and in [16] was “inactive” each time. The Potency result in assay [11], in assay [12], in [13] and in assay [14] was “inactive” in each case. In addition, the result in assay [3] and in [10] was inactive.

Regarding `NC(=O)NNc1ccccc1`, the Potency entry in assay [1], in assay [2], in [4], in assay [5], in assay [6] and in assay [7] was “inactive” in each case. Moreover, the Potency entry in [8], in assay [9], in assay [11], in assay [12], in assay [13] and in assay [14] was “inactive” each time. For the same molecule, the outcome in [3] was inactive.

`Cc1cc(O)cc(C)c1Cl`: the Potency entry in [1], in assay [2], in assay [4], in [5], in [6] and in assay [7] was “inactive” in each case. Also, the Potency result in [9], in assay [16], in assay [11], in assay [12], in assay [13] and in [14] was “inactive” in each case. Moreover, the call in [3], in assay [10] and in [15] was inactive.
